Assay results from the supplement of paper PMC10849652.
Targets with a hit are over-represented here; the source holds about 7,900 in all. About 0.6% of all pairs of compound and target were hits.

Compound: c1cn2cc(-c3ccc4cn[nH]c4c3)nc(Nc3ccc(N4CCOCC4)cc3)c2n1 [entospletinib]
Assay: log2 fold change, soluble protein after heating vs DMSO (PISA); higher = thermal stabilisation; K562 cells, 10 uM, 30 min; active = over 0.2 and 3.5 SD of the protein, either way, in both replicates (recomputed)
Method in brief: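 Thermal stability values are relative to control samples and come from duplicates. They are expressed as log2 fold changes. For measurement, K562 cells (2×10^6 cells/mL) received 10 μM compound for 30 min, and aliquots were heated for 3 min over 48°C-58°C, pooled, and extracted at 4°C in PBS with 0.5% NP-40. Soluble protein, the supernatant after 21,000xg for 90 min, was quantified by TMTpro 16plex LC-MS/MS with equalised channel sums.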

Chain of UniProt O95628 (O95628 whole entry, looked up): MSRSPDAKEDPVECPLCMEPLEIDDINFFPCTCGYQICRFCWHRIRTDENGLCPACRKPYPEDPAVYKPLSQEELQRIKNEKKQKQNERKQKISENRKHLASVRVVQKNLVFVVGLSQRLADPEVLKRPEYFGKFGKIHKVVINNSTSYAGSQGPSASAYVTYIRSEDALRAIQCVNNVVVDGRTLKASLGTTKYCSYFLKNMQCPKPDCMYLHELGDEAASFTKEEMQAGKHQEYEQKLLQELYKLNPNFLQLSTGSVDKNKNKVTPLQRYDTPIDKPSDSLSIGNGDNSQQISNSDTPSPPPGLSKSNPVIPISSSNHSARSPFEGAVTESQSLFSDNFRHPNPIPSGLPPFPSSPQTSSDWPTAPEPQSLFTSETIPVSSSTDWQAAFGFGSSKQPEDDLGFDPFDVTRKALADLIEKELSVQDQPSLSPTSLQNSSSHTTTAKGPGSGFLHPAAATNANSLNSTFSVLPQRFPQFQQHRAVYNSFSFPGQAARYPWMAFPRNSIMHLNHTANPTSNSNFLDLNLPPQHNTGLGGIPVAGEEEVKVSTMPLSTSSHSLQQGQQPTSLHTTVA
Chain of UniProt Q96GQ5 (Q96GQ5 whole entry, looked up): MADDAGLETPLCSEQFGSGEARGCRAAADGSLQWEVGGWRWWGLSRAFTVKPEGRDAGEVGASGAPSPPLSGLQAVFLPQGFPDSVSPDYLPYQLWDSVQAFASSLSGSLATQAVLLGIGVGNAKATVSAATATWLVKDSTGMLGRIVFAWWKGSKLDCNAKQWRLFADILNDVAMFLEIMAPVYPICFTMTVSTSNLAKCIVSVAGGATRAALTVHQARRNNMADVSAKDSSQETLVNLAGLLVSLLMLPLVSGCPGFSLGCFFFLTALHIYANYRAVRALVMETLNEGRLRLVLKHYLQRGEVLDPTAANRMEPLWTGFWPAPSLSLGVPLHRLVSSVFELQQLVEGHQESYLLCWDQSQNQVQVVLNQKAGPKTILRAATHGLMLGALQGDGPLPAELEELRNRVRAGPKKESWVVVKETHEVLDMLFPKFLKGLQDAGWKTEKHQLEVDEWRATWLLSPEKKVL
Chain of UniProt Q8IWV2 (Q8IWV2 whole entry, looked up): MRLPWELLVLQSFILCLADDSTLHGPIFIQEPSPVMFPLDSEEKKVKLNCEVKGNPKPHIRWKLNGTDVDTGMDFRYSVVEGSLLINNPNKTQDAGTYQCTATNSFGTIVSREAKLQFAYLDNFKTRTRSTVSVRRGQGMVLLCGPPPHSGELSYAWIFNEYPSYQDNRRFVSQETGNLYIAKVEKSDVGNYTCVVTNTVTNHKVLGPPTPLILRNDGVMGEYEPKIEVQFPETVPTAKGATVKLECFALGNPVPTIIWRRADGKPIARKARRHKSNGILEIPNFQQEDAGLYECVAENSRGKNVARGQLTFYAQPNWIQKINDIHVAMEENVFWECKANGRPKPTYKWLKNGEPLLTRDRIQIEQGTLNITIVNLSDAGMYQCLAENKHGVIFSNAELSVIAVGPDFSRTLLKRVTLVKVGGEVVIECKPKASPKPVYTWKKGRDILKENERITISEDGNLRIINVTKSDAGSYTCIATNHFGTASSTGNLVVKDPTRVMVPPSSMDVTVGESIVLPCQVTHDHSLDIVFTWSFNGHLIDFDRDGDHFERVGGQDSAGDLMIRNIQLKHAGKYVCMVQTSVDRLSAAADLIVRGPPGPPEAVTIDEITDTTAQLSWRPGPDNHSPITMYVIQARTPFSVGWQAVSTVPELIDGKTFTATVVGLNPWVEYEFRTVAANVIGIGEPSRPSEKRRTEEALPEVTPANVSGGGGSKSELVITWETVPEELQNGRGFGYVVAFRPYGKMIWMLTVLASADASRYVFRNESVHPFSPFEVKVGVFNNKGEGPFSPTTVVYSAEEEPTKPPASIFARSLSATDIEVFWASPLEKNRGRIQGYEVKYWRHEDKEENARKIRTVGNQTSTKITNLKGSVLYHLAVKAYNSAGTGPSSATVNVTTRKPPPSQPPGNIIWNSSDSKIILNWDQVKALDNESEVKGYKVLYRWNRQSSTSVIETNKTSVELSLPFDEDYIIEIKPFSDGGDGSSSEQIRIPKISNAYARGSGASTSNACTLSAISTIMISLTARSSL
Chain of UniProt Q9H444 (Q9H444 whole entry, looked up): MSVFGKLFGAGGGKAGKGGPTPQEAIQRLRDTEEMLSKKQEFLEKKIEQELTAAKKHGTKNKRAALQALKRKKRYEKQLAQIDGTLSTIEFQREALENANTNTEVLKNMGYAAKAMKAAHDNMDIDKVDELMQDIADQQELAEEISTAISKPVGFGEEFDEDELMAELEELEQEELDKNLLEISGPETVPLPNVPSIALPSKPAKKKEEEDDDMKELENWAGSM
Chain of UniProt Q5T5Y3 (Q5T5Y3 whole entry, looked up): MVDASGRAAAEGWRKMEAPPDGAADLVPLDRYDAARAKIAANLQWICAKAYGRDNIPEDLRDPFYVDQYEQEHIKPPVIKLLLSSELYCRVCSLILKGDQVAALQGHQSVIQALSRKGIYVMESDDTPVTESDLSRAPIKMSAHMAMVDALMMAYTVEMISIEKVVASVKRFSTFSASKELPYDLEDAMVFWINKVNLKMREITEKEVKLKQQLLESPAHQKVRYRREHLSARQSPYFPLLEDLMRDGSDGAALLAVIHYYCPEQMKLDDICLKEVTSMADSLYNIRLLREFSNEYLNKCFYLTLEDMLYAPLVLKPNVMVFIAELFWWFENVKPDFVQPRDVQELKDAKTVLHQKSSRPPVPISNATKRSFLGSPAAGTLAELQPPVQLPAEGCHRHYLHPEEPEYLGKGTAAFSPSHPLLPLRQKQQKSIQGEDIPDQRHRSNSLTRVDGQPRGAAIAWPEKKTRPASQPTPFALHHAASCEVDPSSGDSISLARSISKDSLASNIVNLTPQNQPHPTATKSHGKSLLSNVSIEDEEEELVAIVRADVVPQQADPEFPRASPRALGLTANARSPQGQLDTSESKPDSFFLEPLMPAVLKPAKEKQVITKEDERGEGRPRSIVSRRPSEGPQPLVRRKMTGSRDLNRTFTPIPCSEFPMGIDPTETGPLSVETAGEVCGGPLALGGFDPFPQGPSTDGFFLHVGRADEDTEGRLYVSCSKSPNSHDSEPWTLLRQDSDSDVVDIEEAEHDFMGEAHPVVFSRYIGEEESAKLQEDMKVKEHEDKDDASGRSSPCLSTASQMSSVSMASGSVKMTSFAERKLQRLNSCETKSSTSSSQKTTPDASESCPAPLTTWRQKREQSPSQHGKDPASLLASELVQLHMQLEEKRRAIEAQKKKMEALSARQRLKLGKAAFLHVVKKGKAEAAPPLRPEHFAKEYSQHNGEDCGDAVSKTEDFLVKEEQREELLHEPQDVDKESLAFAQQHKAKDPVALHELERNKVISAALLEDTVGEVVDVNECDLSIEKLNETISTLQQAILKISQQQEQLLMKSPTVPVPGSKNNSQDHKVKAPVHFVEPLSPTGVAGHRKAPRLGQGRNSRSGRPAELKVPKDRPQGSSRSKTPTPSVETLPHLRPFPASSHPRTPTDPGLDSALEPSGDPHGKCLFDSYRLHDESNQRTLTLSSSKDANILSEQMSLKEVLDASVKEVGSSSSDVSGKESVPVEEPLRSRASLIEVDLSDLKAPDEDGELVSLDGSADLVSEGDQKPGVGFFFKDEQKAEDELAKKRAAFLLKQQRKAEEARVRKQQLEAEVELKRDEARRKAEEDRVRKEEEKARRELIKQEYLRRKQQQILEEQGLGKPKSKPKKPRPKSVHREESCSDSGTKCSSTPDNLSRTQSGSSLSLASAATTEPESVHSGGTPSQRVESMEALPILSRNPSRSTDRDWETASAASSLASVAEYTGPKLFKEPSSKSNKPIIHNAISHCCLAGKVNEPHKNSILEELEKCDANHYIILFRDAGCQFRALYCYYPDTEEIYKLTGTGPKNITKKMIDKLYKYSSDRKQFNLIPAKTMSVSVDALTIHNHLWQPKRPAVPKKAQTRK
Chain of UniProt P21127 (P21127 whole entry, looked up): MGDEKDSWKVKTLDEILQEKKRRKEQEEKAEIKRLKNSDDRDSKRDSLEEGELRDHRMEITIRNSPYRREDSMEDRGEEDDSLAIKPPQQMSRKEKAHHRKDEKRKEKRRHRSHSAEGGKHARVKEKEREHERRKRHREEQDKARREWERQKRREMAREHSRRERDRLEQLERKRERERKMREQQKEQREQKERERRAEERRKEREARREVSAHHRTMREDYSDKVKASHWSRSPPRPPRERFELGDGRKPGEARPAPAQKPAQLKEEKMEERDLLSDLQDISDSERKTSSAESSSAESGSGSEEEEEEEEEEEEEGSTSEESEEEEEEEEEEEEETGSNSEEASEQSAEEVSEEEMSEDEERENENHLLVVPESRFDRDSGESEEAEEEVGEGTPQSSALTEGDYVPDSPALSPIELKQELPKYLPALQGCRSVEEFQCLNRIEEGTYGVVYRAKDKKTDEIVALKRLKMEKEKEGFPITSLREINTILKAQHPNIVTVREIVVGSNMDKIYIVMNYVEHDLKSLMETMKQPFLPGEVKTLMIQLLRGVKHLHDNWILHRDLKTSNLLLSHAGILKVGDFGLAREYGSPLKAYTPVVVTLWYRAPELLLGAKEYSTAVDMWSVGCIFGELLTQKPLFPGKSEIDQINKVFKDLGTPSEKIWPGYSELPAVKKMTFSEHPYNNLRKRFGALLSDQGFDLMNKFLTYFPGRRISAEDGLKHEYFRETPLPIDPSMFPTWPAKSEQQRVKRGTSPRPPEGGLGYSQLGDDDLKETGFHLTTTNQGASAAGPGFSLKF
Chain of UniProt P45973 (P45973 whole entry, looked up): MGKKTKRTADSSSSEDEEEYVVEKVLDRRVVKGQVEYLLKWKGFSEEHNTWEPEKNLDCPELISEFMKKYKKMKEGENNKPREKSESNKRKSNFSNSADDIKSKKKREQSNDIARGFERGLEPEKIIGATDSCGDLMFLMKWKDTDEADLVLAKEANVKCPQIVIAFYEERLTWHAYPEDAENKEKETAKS
Chain of UniProt Q5JTJ3 (Q5JTJ3 whole entry, looked up): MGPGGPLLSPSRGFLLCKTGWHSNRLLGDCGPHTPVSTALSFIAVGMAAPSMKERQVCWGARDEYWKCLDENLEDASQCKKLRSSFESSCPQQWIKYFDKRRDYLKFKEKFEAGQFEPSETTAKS

log2 fold change, inactive:
CS (UniProt O75390) 0.005, COX7B (UniProt P24311) 0.005, COX20 isoform 2 (UniProt Q5RI15) -0.022, C16orf58 (UniProt Q96GQ5) 0.011, CNTN4 (UniProt Q8IWV2) -0.148, CHEK1 (UniProt O14757) -0.057, COX6B1 (UniProt P14854) 0.078, CLUH (UniProt O75153) 0.06, CBS (UniProt P35520) 0.016, CMTM3 (UniProt Q96MX0) 0.043, C1D (UniProt Q13901) -0.043, CSNK2A2 (UniProt P19784) 0.096, CAMSAP1 isoform 3 (UniProt Q5T5Y3) -0.003, COA6 isoform 2 (UniProt Q5JTJ3) 0.004, CNOT4 isoform 9 (UniProt O95628) 0.02, CHMP4B (UniProt Q9H444) 0.044, CELF2 isoform 3 (UniProt O95319) 0.009, CSNK2A1 (UniProt P68400) 0.113, CHMP4C (UniProt Q96CF2) 0.036, CSNK2B (UniProt P67870) 0.077, CSNK1D (UniProt P48730) 0.109, CHCHD4 isoform 2 (UniProt Q8N4Q1) 0.036, C19orf54 (UniProt Q5BKX5) 0.17, CHST11 (UniProt Q9NPF2) -0.1, CPSF7 isoform 3 (UniProt Q8N684) -0.011, CIZ1 (UniProt Q9ULV3) -0.012, CNN1 (UniProt P51911) -0.067, CBX5 (UniProt P45973) 0.01, CNOT4 isoform 6 (UniProt O95628) -0.008, CHD4 isoform 2 (UniProt Q14839) 0.007, CD151 (UniProt P48509) -0.121, CPT1A (UniProt P50416) 0.019, CDK16 isoform 2 (UniProt Q00536) -0.022, CLN8 (UniProt Q9UBY8) 0.022, CHKA (UniProt P35790) 0.021, C4orf33 (UniProt Q8N1A6) 0.082, CDK11B (UniProt P21127) 0.14, CHAF1A (UniProt Q13111) -0.126
